# According to PubChem BioAssay (Tox21):
# Unmarked numbers belong to inactive results. Results filed as inconclusive are left out. A call without a number means that no potency is given here. Active and inactive are the calls of the source. Unless noted, calls come from the whole dose curve; as a rule, active = well fitted curve in the direction sought with a large enough effect in the repeat runs; inconclusive = weak or mixed curves; inactive = no such curve, though single readings can be large; an effect the other way counts as inactive or inconclusive.
# Assays:
# [1] = qHTS assay to identify small molecule agonists of the estrogen receptor alpha (ER-alpha) signaling pathway in the presence of an antagonist - cell viability counter screen (AID 1259386);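 note: series mostly up to about 92 µM; cells exposed to compounds for 22 h at 37 °C before the viability read; nearly all actives have a fitted effect of over 30% in size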
# Outline: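 VM7Luc4E2, stripped-serum pre-culture 5 d; 24hr plating; +ICI-182,780 10.0nM final; cpds 15 conc, 22hr, 37C/5% CO2; CellTiter-Fluor added at 21hr, fluorescence 1hr later.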
# [2] = target: Progesterone receptor (Homo sapiens) (UniProt P06401); assay: qHTS assay to identify small molecule agonists of the progesterone receptor (PR) signaling pathway (AID 1346784; calls by dose curve; note: nearly all actives have a fitted effect of over 30% in size; note: potency is the fitted concentration of half-maximal effect)
# Outline: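 HEK 293T PR-UAS-bla reporter cells, 2% charcoal-stripped FBS; 6 hr settle at 37C/5% CO2, compound (DMSO) 16 hr, LiveBLAzer B/G FRET substrate 2 hr RT, fluorescence intensity read.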
# [3] = target: Progesterone receptor (Homo sapiens) (UniProt P06401); assay: qHTS assay to identify small molecule antagonists of the progesterone receptor (PR) signaling pathway (AID 1346795; active = well fitted inhibition curve with a large enough effect in the signal ratio in the repeat runs, not every such curve was filed as active; the % refers to the signal ratio)
# Outline: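 Beta-lactamase reporter, HEK293T PR-UAS-bla line; 2% charcoal-stripped FBS; 6 hr pre-incubation, 37C/5% CO2. Compound + R5020 1 nM final, 16 hr. LiveBLAzer B/G FRET substrate, 2 hr RT; fluorescence intensity read.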
# [4] = qHTS assay to identify small molecule antagonists of the progesterone receptor (PR) signaling pathway - cell viability counter screen (AID 1346798); note: nearly all actives have a fitted effect of over 50% in size; note: potency is the fitted concentration of half-maximal effect; for activity change, negative = cytotoxicity: series mostly up to about 92 µM
# Outline: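 Luminescence readout (CellTiter-Glo, 30 min, RT) of viability in PR-UAS-bla HEK293T cells exposed to compound and R5020 agonist for 16 hr at 37C, 5% CO2; run in the same wells as the beta-lactamase reporter read.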
# [5] = qHTS assay to identify small molecule agonists of the progesterone receptor (PR) signaling pathway - cell viability counter screen (AID 1346799; calls by dose curve; note: nearly all actives have a fitted effect of over 45% in size; note: potency is the fitted concentration of half-maximal effect)
# Outline: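 HEK293T PR-UAS-bla, 3,000 cells/well, 2% charcoal-stripped FBS; 6 h settle, compound 16 h at 37C/5% CO2; LiveBLAzer 2 h RT, then CellTiter-Glo 30 min RT, luminescence read.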
# [6] = qHTS assay to identify small molecule antagonists of the TGF-beta/Smad signaling pathway - cell viability counter screen (AID 1346824); note: nearly all actives have a fitted effect of over 50% in size
# Outline: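 Cytotoxicity counter-screen run in the same wells as the beta-lactamase Smad reporter read: CellTiter-Glo luminescence after 30 min at room temperature. HEK 293T SBE-bla cells had 5 hr compound exposure at 37 C with TGF-beta1 (0.25 ng/mL stock).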
# [7] = qHTS assay to identify small molecule agonists of the TGF-beta/Smad signaling pathway - cell viability counter screen (AID 1346829); note: top concentration of the series differs between compounds; nearly all actives have a fitted effect of over 45% in size
# Outline: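 CellTiter-Glo luminescence readout; SBE-bla HEK 293T cells, overnight plating, compound 5 hr at 37 C/5% CO2, then bla substrate 2 hr RT, then CellTiter-Glo 30 min RT.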
# [8] = qHTS assay to identify small molecule agonists of the TGF-beta/Smad signaling pathway (AID 1346859; active = well fitted activation curve with a large enough effect in the signal ratio in the repeat runs, not every such curve was filed as active; the % refers to the signal ratio; note: series mostly up to about 77 µM)
# Outline: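 Read-out: fluorescence at 460 and 530 nm (405 nm excitation) after a 2 hr room-temperature incubation with beta-lactamase FRET substrate. SBE-bla HEK 293T cells had been treated with test compounds for 5 hr at 37 C.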
# [9] = target: Thyrotropin-releasing hormone receptor (Homo sapiens) (UniProt P34981); assay: qHTS assay to identify small molecule agonists of the thyrotropin-releasing hormone receptor (TRHR) signaling pathway (AID 1346891; calls by dose curve;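 note: HEK293 cells expressing TRHR with calcium dye readout; series mostly up to about 58 µM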)
# Outline: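 HEK293/TRHR cells, 1500 per well, 18 h 37 °C; Ca dye 2 h 37 °C; pin-tool compound addition (agonist mode); kinetic fluorescence 3 min, 1 s reads; 15 concentrations, triplicate.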
# [10] = target: Thyrotropin-releasing hormone receptor (Homo sapiens) (UniProt P34981); assay: qHTS assay to identify small molecule antagonists of the thyrotropin-releasing hormone receptor (TRHR) signaling pathway (AID 1346877; active = well fitted inhibition curve with a large enough effect in the repeat runs, not every such curve was filed as active; note: series mostly up to about 51 µM)
# Outline: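 Intracellular calcium fluorescence, read kinetically every second over 3 min, reports TRH-evoked signalling in HEK293 cells carrying TRHR. Test compounds were added 5 min ahead of a 1 nM TRH challenge.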
# Sequence of Progesterone receptor (Homo sapiens) (P06401 whole entry, looked up): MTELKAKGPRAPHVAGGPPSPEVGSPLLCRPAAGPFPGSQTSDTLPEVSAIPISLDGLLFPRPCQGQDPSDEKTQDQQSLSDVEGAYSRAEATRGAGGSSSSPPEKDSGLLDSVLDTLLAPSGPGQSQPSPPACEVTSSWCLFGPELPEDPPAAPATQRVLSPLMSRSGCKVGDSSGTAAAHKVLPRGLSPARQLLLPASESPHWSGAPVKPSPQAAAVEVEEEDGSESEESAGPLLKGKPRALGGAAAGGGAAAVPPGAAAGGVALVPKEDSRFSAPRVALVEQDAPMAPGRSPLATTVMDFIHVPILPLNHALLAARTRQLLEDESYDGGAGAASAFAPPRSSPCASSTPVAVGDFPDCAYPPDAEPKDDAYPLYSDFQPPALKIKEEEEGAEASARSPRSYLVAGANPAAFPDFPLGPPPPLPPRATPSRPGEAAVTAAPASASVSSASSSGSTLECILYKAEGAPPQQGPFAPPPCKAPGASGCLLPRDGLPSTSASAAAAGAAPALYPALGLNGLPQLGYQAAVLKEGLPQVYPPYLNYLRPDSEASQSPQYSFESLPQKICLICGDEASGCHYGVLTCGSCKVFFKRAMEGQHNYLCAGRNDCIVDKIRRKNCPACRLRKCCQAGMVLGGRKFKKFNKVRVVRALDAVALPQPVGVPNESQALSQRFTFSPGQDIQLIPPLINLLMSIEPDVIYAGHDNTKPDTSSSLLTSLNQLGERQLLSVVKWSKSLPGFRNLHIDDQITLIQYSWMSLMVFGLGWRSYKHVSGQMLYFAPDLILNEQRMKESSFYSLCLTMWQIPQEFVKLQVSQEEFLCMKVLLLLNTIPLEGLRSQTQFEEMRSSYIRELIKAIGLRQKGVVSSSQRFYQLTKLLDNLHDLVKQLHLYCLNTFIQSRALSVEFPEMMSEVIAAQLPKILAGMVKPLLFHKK
# Sequence of Thyrotropin-releasing hormone receptor (Homo sapiens) (P34981 whole entry, looked up): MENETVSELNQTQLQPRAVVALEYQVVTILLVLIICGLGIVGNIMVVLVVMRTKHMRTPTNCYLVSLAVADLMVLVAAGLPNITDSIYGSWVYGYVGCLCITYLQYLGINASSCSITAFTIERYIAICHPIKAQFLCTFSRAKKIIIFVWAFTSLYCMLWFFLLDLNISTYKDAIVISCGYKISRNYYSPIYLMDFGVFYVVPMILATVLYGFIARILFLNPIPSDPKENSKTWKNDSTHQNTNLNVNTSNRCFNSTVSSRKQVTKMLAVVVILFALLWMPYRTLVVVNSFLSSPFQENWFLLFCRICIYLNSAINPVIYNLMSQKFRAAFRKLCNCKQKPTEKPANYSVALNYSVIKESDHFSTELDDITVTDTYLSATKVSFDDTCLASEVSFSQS
smiles,measurement,setting,value
O=C(O)CCS,Potency,[1],inactive
same,Potency,[2],inactive
same,Potency,[3],inactive
same,Potency,[4],inactive
same,Potency,[5],inactive
same,outcome,[6],inactive
same,Potency,[7],inactive
same,Potency,[8],inactive
same,outcome,[9],inactive
NC(=O)c1ccccc1[N+](=O)[O-],Potency,[1],inactive
same,Potency,[2],inactive
same,Potency,[3],inactive
same,Potency,[4],inactive
same,Potency,[5],inactive
same,outcome,[6],inactive
same,Potency,[7],inactive
same,Potency,[8],inactive
same,outcome,[9],inactive
CCCCCCC(O)CCCCCCCCCCC(=O)OC (stereo not drawn),Potency,[1],inactive
same,Potency,[2],inactive
same,Potency,[3],inactive
same,Potency,[4],inactive
same,Potency,[5],inactive
same,outcome,[6],inactive
same,Potency,[7],inactive
same,Potency,[8],inactive
same,outcome,[10],inactive
same,outcome,[9],inactive
CC1C(C)(C)C2=C(C(=O)CCC2)C1(C)C (stereo not drawn),Potency,[1],inactive
same,Potency,[2],inactive
same,Potency,[3],inactive
same,Potency,[4],inactive
same,Potency,[5],inactive
same,outcome,[6],inactive
same,Potency,[7],inactive
same,Potency,[8],inactive
same,outcome,[10],inactive
same,outcome,[9],inactive
O=P(O)(O)Oc1ccccc1,Potency,[1],inactive
same,Potency,[2],inactive
same,Potency,[3],inactive
same,Potency,[4],inactive
same,Potency,[5],inactive
same,outcome,[6],inactive
same,Potency,[7],inactive
same,Potency,[8],inactive
same,outcome,[10],inactive
same,outcome,[9],inactive
CCCCOC(=O)CCCCC(=O)OCCCC,Potency,[1],inactive
same,Potency,[2],inactive
same,Potency,[3],inactive
same,Potency,[4],inactive
same,Potency,[5],inactive
same,outcome,[6],inactive
same,Potency,[7],inactive
same,Potency,[8],inactive
same,outcome,[9],inactive
O=C1CC[C@@H](C(=O)O)N1,Potency,[1],inactive
same,Potency,[2],inactive
same,Potency,[3],inactive
same,Potency,[4],inactive
same,Potency,[5],inactive
same,outcome,[6],inactive
same,Potency,[7],inactive
same,Potency,[8],inactive
same,outcome,[10],inactive
same,outcome,[9],inactive
O=CNNC=O,Potency,[1],inactive
same,Potency,[2],inactive
same,Potency,[3],inactive
same,Potency,[4],inactive
same,Potency,[5],inactive
same,outcome,[6],inactive
same,Potency,[7],inactive
same,Potency,[8],inactive
same,outcome,[10],inactive
same,outcome,[9],inactive
COC(=O)CC(C(C)=O)C(=O)OC (stereo not drawn),Potency,[1],inactive
same,Potency,[2],inactive
same,Potency,[3],inactive
same,Potency,[4],inactive
same,Potency,[5],inactive
same,outcome,[6],inactive
same,Potency,[7],inactive
same,Potency,[8],inactive
same,outcome,[10],inactive
same,outcome,[9],inactive
O=c1[nH]c2cc(C(F)(F)F)c(N3CCOCC3)cc2n(CP(=O)(O)O)c1=O,Potency,[1],inactive
same,Potency,[2],inactive
same,Potency,[3],inactive
same,Potency,[4],inactive
same,Potency,[5],inactive
same,outcome,[6],inactive
same,Potency,[7],inactive
same,Potency,[8],inactive
same,outcome,[10],inactive
same,outcome,[9],inactive
O=c1[nH][nH]c(=O)c2cc([N+](=O)[O-])ccc12,Potency,[1],inactive
same,Potency,[2],inactive
same,Potency,[3],inactive
same,Potency,[4],inactive
same,Potency,[5],inactive
same,outcome,[6],inactive
same,Potency,[7],inactive
same,Potency,[8],inactive
same,outcome,[10],inactive
same,outcome,[9],inactive
CCSC(=O)N(CC)CC,Potency,[1],inactive
same,Potency,[2],inactive
same,Potency,[3],inactive
same,Potency,[4],inactive
same,Potency,[5],inactive
same,outcome,[6],inactive
same,Potency,[7],inactive
same,Potency,[8],inactive
same,outcome,[9],inactive
CC(C(=O)O)c1ccc(C(=O)c2cccs2)cc1 (stereo not drawn),Potency,[1],inactive
same,Potency,[2],inactive
same,Potency,[3],inactive
same,Potency,[4],inactive
same,Potency,[5],inactive
same,outcome,[6],inactive
same,Potency,[7],inactive
same,Potency,[8],inactive
same,outcome,[10],inactive
same,outcome,[9],inactive
ClC1=C(Cl)C1(Cl)Cl,Potency,[1],inactive
same,Potency,[2],inactive
same,Potency,[3],inactive
same,Potency,[4],inactive
same,Potency,[5],inactive
same,outcome,[6],inactive
same,Potency,[7],inactive
same,Potency,[8],inactive
same,outcome,[9],inactive
COc1ccc(C2C(=O)c3ccccc3C2=O)cc1,Potency,[1],inactive
same,Potency,[2],inactive
same,Potency,[3],inactive
same,Potency,[4],inactive
same,Potency,[5],inactive
same,outcome,[6],inactive
same,Potency,[7],inactive
same,Potency,[8],inactive
same,outcome,[10],inactive
same,outcome,[9],inactive
OCC(CO)n1cnc(-c2ccc(F)cc2)c1-c1ccnc(Oc2ccccc2)n1,Potency,[1],inactive
same,Potency,[2],inactive
same,Potency,[3],inactive
same,Potency,[4],inactive
same,Potency,[5],inactive
same,outcome,[6],inactive
same,Potency,[7],inactive
same,Potency,[8],inactive
same,outcome,[10],inactive
same,outcome,[9],inactive
BrC(Br)C(Br)Br,Potency,[1],inactive
same,Potency,[2],inactive
same,Potency,[3],inactive
same,Potency,[4],inactive
same,Potency,[5],inactive
same,outcome,[6],inactive
same,Potency,[7],inactive
same,Potency,[8],inactive
same,outcome,[10],inactive
same,outcome,[9],inactive
CCCCCCCCCCCCCOC(=O)CCSCCC(=O)OCCCCCCCCCCCCC,"activity change, negative = cytotoxicity",[1],-1.3% [at 19 µM]
same,Potency,[2],644 nM (active)
same,"activity change, negative = inhibition",[3],5.83% [at 18.9 µM]
same,"activity change, negative = cytotoxicity",[4],-8.45% [at 18.9 µM]
same,"activity change, negative = cytotoxicity",[5],36.2% [at 19 µM]
same,"viability change, negative = cytotoxic",[6],16.1% [at 15.8 µM]
same,"activity change, negative = cytotoxicity",[7],-1.41% [at 15.8 µM]
same,activation,[8],1.33% [at 15.8 µM]
same,"activity, negative = inhibition",[10],4.46% [at 10.5 µM]
same,activation,[9],0.934% [at 11.8 µM]
CCN(CC)CCOc1ccccc1C(=O)CCc1ccccc1,Potency,[1],inactive
same,Potency,[2],inactive
same,Potency,[3],inactive
same,Potency,[4],11.9 µM (active)
same,Potency,[5],9.44 µM (active)
same,outcome,[6],inactive
same,Potency,[7],inactive
same,Potency,[8],inactive
same,outcome,[9],inactive
CCNc1nc(N)nc(Cl)n1,Potency,[1],inactive
same,Potency,[2],inactive
same,Potency,[3],inactive
same,Potency,[4],inactive
same,Potency,[5],inactive
same,outcome,[6],inactive
same,Potency,[7],inactive
same,Potency,[8],inactive
same,outcome,[10],inactive
same,outcome,[9],inactive
CC(C)(C)S,Potency,[1],inactive
same,Potency,[2],inactive
same,Potency,[3],inactive
same,Potency,[4],inactive
same,Potency,[5],inactive
same,outcome,[6],inactive
same,Potency,[7],inactive
same,Potency,[8],inactive
same,outcome,[10],inactive
same,outcome,[9],inactive
CC1=CC[C@@H]2C[C@H]1C2(C)C,"activity change, negative = cytotoxicity",[1],3.72% [at 19 µM]
same,activation,[2],3.56% [at 19 µM]
same,"activity change, negative = inhibition",[3],6.78% [at 18.9 µM]
same,"activity change, negative = cytotoxicity",[4],0.83% [at 18.9 µM]
same,"activity change, negative = cytotoxicity",[5],-14.1% [at 19 µM]
same,"viability change, negative = cytotoxic",[6],2.23% [at 15.8 µM]
same,"activity change, negative = cytotoxicity",[7],7.86% [at 15.8 µM]
same,activation,[8],0.129% [at 15.8 µM]
same,activation,[9],-0.516% [at 11.8 µM]
O=C(O)/C=C/c1ccc(O)c(O)c1,Potency,[1],inactive
same,Potency,[2],inactive
same,Potency,[3],inactive
same,Potency,[4],inactive
same,Potency,[5],inactive
same,outcome,[6],inactive
same,Potency,[7],inactive
same,Potency,[8],inactive
same,outcome,[10],inactive
same,outcome,[9],inactive
COc1ccc(CCN(C)CCCN2CCc3cc(OC)c(OC)cc3CC2=O)cc1OC,Potency,[1],inactive
same,Potency,[2],inactive
same,Potency,[3],inactive
same,Potency,[4],inactive
same,Potency,[5],inactive
same,outcome,[6],inactive
same,Potency,[7],inactive
same,Potency,[8],inactive
same,outcome,[10],inactive
same,outcome,[9],inactive
